Sampled rows, rich in hits. Any-hit rate of the full collection: about 1.1%.
Yp Topo-I inh: Yersinia pestis topoisomerase I inhibitors, primary screen, biochemical, cleavage product accumulation, plate reader, single point | DNA topoisomerase I (Yersinia pestis CO92) | Y. pestis Topo-I cleavage product accumulation | activity, % at 10 µM | hit rate 0.064% among 360,000; in the data active = activity above about 50%, passing the limit was not always enough
CCHF vOTU inh-1: CCHFV vOTU protease inhibitors, primary screen, biochemical, Pep-AMC substrate, fluorescence; Crimean-Congo hemorrhagic fever virus L polyprotein viral ovarian tumor (vOTU) protease …; inhibition, % at 11.5 µM; hit rate 0.55% among 370,000; AID 651958, 2012
BH1578 lux ind: inducers of Vibrio cholerae quorum light production without autoinducers, primary screen, BH1578 luxS cqsA deficient, single point | hit rate 0.16% among 350,000 | V. cholerae BH1578 lux reporter, luminescence, 6 h | activation, % at 18.7 µM | AID 588436, 2011; in the data active = activation mostly above about 9.7%, no sharp cut-off
PrPC surface inh: inhibitors of human cell surface prion protein PrPC, primary screen, cell-based, TR-FRET. TR-FRET read-out. inhibition, % at 13.8 µM. hit rate 0.43% among 370,000; in the data active = inhibition above about 24%
CCHF vOTU inh-2: CCHFV vOTU protease inhibitors, confirmation, biochemical, Pep-AMC substrate, fluorescence. shares compounds with CCHF vOTU inh-1. Recombinant CCHFV vOTU. inhibition, % at 11.5 µM. hit rate 17% among 1,900
Of the large screens only hits and unclear results are named; the others gave an inactive call (follow-up assays come after a bar, where shown). Rule as the data show it, unless noted: active = inhibition above about 30%; inactive = the rest.

O=C(O)c1cc(O)c2c(c1)[C@@H]([C@H]1c3cc(C(=O)O)cc(O)c3C(=O)c3c(O[C@@H]4O[C@H](CO)[C@@H](O)[C@H](O)[C@H]4O)cccc31)c1cccc(OC3O[C@H](CO)[C@@H](O)[C@H](O)[C@H]3O)c1C2=O (stereo partly drawn)	CCHF vOTU inh-1 73, PrPC surface inh 62 | CCHF vOTU inh-2 33
O=C1c2ccccc2-c2nccnc21	none
CCOc1cc(/C=N/Nc2nnc(C)n2N)ccc1O	CCHF vOTU inh-1 116.7 | CCHF vOTU inh-2 inactive
Cc1ccc(S(=O)(=O)/N=C2\C=C(Nc3cccc(C(=O)O)c3)C(=O)c3ccccc32)cc1	CCHF vOTU inh-1 105 | CCHF vOTU inh-2 99
CC1=C(C(=O)N2CCOCC2)CC(CC(=O)NCCN2CCOCC2)C(=O)N1Cc1ccc(F)cc1 (stereo not drawn)	none
CCOc1ccc(-n2nc3c(=O)[nH]nc(C)c3c2C)cc1	none
O=C1C=C(Nc2cccc3cccnc23)c2ccccc2C1=O	CCHF vOTU inh-1 38 | CCHF vOTU inh-2 inactive
CC(C)NC(=O)N(C)C[C@@H]1OCCCC[C@@H](C)Oc2ccc(NC(=O)Nc3ccc(F)cc3)cc2C(=O)N([C@H](C)CO)C[C@@H]1C	CCHF vOTU inh-1 32.2 (no result: Yp Topo-I inh, BH1578 lux ind) | CCHF vOTU inh-2 inactive
CCOC(=O)c1c(NC(=O)COC(=O)c2cnccn2)sc(C)c1C	none
CCCCC[C@@H](C)N1C[C@H](COCc2ccccc2)Oc2cc(N3CC[C@@H](O)C3)ccc2S1(=O)=O	CCHF vOTU inh-1 41.5 (no result: Yp Topo-I inh, BH1578 lux ind) | CCHF vOTU inh-2 inactive
CC(C)c1c(C(=O)N/N=C/c2ccc3c(c2)OCO3)nnn1-c1nonc1N	none
CCCCCCCCN1C(=O)[C@@H](CC(=O)NCc2cccc3ccccc23)C[C@@]2(C(=O)OC)C1=C[C@H](C(C)C)O[C@@H]2C1CC1	none (no result: Yp Topo-I inh, BH1578 lux ind)
Cc1nnc(N/N=C/c2ccccc2O)n1N	CCHF vOTU inh-1 97.0 | CCHF vOTU inh-2 inactive
NC(=O)C1CCN(C2=C(Cl)C(=O)c3ccccc3C2=O)CC1	CCHF vOTU inh-1 58 | CCHF vOTU inh-2 83
CCCCNc1c2c(nc3c(-c4ccccc4)c(C)nn13)CCC2	CCHF vOTU inh-1 30 | CCHF vOTU inh-2 inactive
Cc1nnc(N/N=C/c2c(Cl)cccc2Cl)n1N	CCHF vOTU inh-1 74.5 | CCHF vOTU inh-2 inactive
CCOc1cccc(CNc2ccc(O)cc2)c1OCc1ccccc1Cl	CCHF vOTU inh-1 44.0 | CCHF vOTU inh-2 inactive
Cn1c(N)c(C(=O)CSc2nnc(N)s2)c(=O)n(C)c1=O	none
Fc1cccc(Cl)c1/C=N/Nc1ccccn1	none
CCOC(=O)c1c(-c2ccccc2)csc1NC(=O)CSc1ccccc1	none
CCN(CC)S(=O)(=O)c1ccc(N/N=C/c2ccccc2OCC(=O)O)c([N+](=O)[O-])c1	CCHF vOTU inh-1 34 | CCHF vOTU inh-2 inactive
CCOC(=O)CCCCCC(=O)Nc1ccc2c(c1)C(=O)N([C@H](C)CO)C[C@H](C)[C@@H](CN(C)C(=O)Nc1ccccc1)OCCCC[C@@H](C)O2	CCHF vOTU inh-1 38.1 | CCHF vOTU inh-2 inactive
COc1cc(C2c3cc4c(cc3CC3COC(=O)C32)OCO4)cc(OC)c1O (stereo not drawn)	none
Cc1ccccc1Nc1ccc([N+](=O)[O-])cn1	none
Cc1ccc(C(=O)CSc2ncnc3sc4c(c23)CCCC4)cc1	none
N#C[C@@H]1N(Cc2ccccc2)C(=O)[C@H]2CC3C=CC21O3 (stereo partly drawn)	none
CC(NC1=CC(=O)c2cccnc2C1=O)C(O)c1ccccc1 (stereo not drawn)	CCHF vOTU inh-1 101.2 | CCHF vOTU inh-2 94.0
O=c1ccc2[n+]([O-])c3ccc(O)cc3oc-2c1	Yp Topo-I inh 396, CCHF vOTU inh-1 50 | CCHF vOTU inh-2 inactive
Cc1nn(C)c(C)c1NC(=O)COc1ccccc1C#N	none
CCc1nnc(N/N=C/c2c(C)[nH]c3ccccc23)n1N	CCHF vOTU inh-1 112.4 | CCHF vOTU inh-2 inactive
CN1CCN(C2=C(Cl)C(=O)c3ccccc3C2=O)CC1	CCHF vOTU inh-1 106 (no result: BH1578 lux ind) | CCHF vOTU inh-2 99
CCOC(=O)c1c(-c2ccccc2)[nH]c2ccc(O)cc12	CCHF vOTU inh-1 33.8 | CCHF vOTU inh-2 inactive
Cc1cc[n+](-c2[nH]c(=O)sc2/C=N/N=C(\[O-])c2ccncc2)cc1	CCHF vOTU inh-1 31 | CCHF vOTU inh-2 inactive
O=C(C[C@H]1CC[C@H]2[C@@H](COC[C@@H](O)CN2Cc2cc(F)ccc2F)O1)NCc1ccc(Cl)cc1	none (no result: Yp Topo-I inh, BH1578 lux ind)
CCc1cc(C(=O)O)c(NC(=O)/C=C/c2ccc(OC)c(OC)c2)s1	CCHF vOTU inh-1 33 | CCHF vOTU inh-2 inactive
CCOC(=O)CSc1nc2cc(S(=O)(=O)Nc3ccccc3OC)ccc2o1	none
CCc1nnc(N/N=C/c2cc(C)c(C)cc2C)n1N	CCHF vOTU inh-1 74.5 | CCHF vOTU inh-2 inactive
Cc1ccccc1CN1CCCCC(NC(=O)c2ccc(N(C)C)cc2)C1=O (stereo not drawn)	none (no result: Yp Topo-I inh, BH1578 lux ind)
Cc1ccc(S(=O)(=O)/N=C2\C=C(Nc3cccc(C(=O)O)c3)C(=O)c3ccccc32)c(C)c1	CCHF vOTU inh-1 114 | CCHF vOTU inh-2 112
O=C(c1cccs1)N1C[C@@H](O)[C@H](n2cc(C3CC3)nn2)C[C@@H]1c1ccccc1	none
COc1ccc(CCNC(=O)C2CCCN2C(=O)Nc2ccc(F)cc2)cc1OC (stereo not drawn)	none
CCOC(=O)C(/C=C(\C#N)C(=O)OCC)=C(/N)N1CCN(c2ccccc2)CC1	CCHF vOTU inh-1 33 (no result: BH1578 lux ind) | CCHF vOTU inh-2 inactive
Cc1cccc(/C=N/NC(=O)C(C)Nc2cccc3ccccc23)n1 (stereo not drawn)	CCHF vOTU inh-1 115 | CCHF vOTU inh-2 inactive
O=C(CNc1cccc2ccccc12)c1ccc([N+](=O)[O-])cc1	CCHF vOTU inh-1 30 | CCHF vOTU inh-2 inactive
O=C(Nc1cccc(F)c1)c1c(F)c(F)c(F)c(F)c1F	none
Cc1ccc(-n2nc(C)c(C(=O)O)n2)c(C)c1	none
Cc1[nH]c2ccccc2c1/C=N/NC(N)=S	none
Cc1occc1C(=O)NNC(=O)C1CC1	none
O=C(Nc1ccc2ccccc2c1)c1cnccn1	none
CCCC(C(=O)NC1CCCC1)N(Cc1ccc2c(c1)OCO2)C(=O)c1snc(C(N)=O)c1N (stereo not drawn)	none
O=C(c1cccs1)N1C[C@H](O)[C@@H](n2cc(C3CC3)nn2)C[C@@H]1c1ccccc1	CCHF vOTU inh-1 30.5 | CCHF vOTU inh-2 inactive
Cc1c(C(=O)NCc2cccnc2)sc2nc(-c3ccc(F)cc3)cn12	none
Cc1ccc(/C=N/n2c(-c3cccnc3)n[nH]c2=S)s1	CCHF vOTU inh-1 34.0 | CCHF vOTU inh-2 inactive
Cc1cccc(Cn2c(C(=O)OC(C)C)cc3c2ccn3C)c1	Yp Topo-I inh 54, CCHF vOTU inh-1 35 | CCHF vOTU inh-2 inactive
O=C(N/N=C1\C/C(=N\NC(=O)c2ccncc2)c2ccccc21)c1ccncc1	CCHF vOTU inh-1 93 | CCHF vOTU inh-2 83
CN(C)c1nc(N)nc(CSc2nnnn2-c2ccc(C(=O)O)cc2)n1	none
CCOc1ccc(NC(=NCc2ccc3c(c2)OCO3)SC2CC(=O)N(c3ccc(C(=O)O)cc3)C2=O)cc1 (stereo not drawn)	CCHF vOTU inh-1 30 | CCHF vOTU inh-2 inactive
CC(=O)Nc1sc2c(c1-c1nc3ccccc3s1)CN(C(C)C)C2	none (no result: Yp Topo-I inh, CCHF vOTU inh-1, BH1578 lux ind)
Cc1nnc(N/N=C/c2cc(C)n(-c3ccc(F)cc3)c2C)n1N	CCHF vOTU inh-1 99.1 | CCHF vOTU inh-2 inactive
CN(C)C(=O)CCc1ccc2c3c([nH]c2c1)[C@]1(C)[C@@H](C(=O)N2CCCCC2)C[C@H](CC(=O)NCC24CC5CC(CC(C5)C2)C4)C(=O)N1CC3	none

Bioassay records as filed in PubChem.
